Records with an inconclusive call do not appear. A call without a number means that no potency is given here. The source made the active and inactive calls. Calls follow the shape of the dose curve; as a rule, active = well fitted curve in the direction sought with a large enough effect; inconclusive = small, poorly fitted or top-dose-only effect, or another doubt; inactive = no such curve, though single readings can be large; an effect the other way counts as inactive or inconclusive.
Legend:
[1] = target: Calcium and integrin-binding protein 1 (Homo sapiens) (UniProt Q99828); assay: Primary qHTS for Identification of Calcium Integrin Binding Protein 1 (CIB1) Competitor (AID 1508620);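 also: GST tagged CIB1 binding a fluorescein labelled alphaIIb integrin peptide tracer; top concentration of the series differs between compounds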
In short: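 CIB1-GST (1 uM final) and compound incubated 15 min at room temperature before adding FITC-alphaIIb peptide tracer (100 nM final). Competition for binding read by fluorescence polarization (ex 480, em 540) after another 15 min at room temperature.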

[2] = Primary qHTS for inhibitors of nuclear receptor binding SET domain protein 2 (NSD2) in an isogenic RCH-ACV NSD2 p.E1099K mutant (9B) (AID 1645876); also: nearly all actives have a fitted effect of over 70% in size; also: potency is read from the fitted curve at half-maximal effect
[3] = Primary qHTS for inhibitors of nuclear receptor binding SET domain protein 2 (NSD2) in an RCH-ACV wild type WT cells (2C) (AID 1645877); also: nearly all actives have a fitted effect of over 70% in size; also: potency is read from the fitted curve at half-maximal effect

Calcium and integrin-binding protein 1 (Homo sapiens), sequence (Q99828 whole entry, looked up): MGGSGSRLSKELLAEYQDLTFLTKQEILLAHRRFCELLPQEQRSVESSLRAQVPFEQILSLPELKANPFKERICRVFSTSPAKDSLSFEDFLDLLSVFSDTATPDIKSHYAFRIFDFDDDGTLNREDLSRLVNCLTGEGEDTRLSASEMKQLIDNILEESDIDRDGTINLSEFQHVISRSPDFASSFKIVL

Compound	Potency [1]	activity change, negative = viability loss [2]	activity change, negative = cell killing [3]	Potency [2]	Potency [3]
CC1OC(OC2C(C)OC(OC3C(O)C(CO)OC(O[C@H]4CC[C@@]5(C)C(CC[C@]6(C)C5CC=C5C7[C@@H](C)[C@H](C)CC[C@]7(C(=O)O)CC[C@]56C(=O)O)C4(C)C)C3O)C(O)C2O)C(O)C(O)C1O (some centres not stated)	inactive	-0.763% [at 9.23 µM] (inactive)	-0.67% [at 9.23 µM] (inactive)	–	–
CC(=O)c1cc2c(cc1O)OC(C)(C)C=C2	inactive	–	–	inactive	inactive
CC(=O)O[C@H]1CC[C@@]2(C)C(CC[C@@H](C)[C@]23Cc2c(O)cc4c(c2O3)CN([C@@H](CCC(=O)O)C(=O)O)C4=O)C1(C)C (some centres not stated)	inactive	–	–	inactive	inactive
O=C(/C=C/c1ccc(O)cc1)N[C@@H](Cc1ccc(O)cc1)C(=O)O	inactive	–	–	inactive	inactive
O=C(O)CC(=O)OC[C@H]1O[C@@H](Oc2ccc3c(c2)OC[C@H]2c4cc5c(cc4O[C@@H]32)OCO5)[C@H](O)[C@@H](O)[C@@H]1O	inactive	–	–	inactive	inactive
Clc1cc2c(NC3CCCC3)nnc(-c3ccncc3)c2cc1Cl	inactive	–	–	inactive	inactive
C=CC1(C)C=C2C(=O)OC(=O)C3=C(CCCC3(C)C)C2(O)CC1 (configuration not stated)	inactive	–	–	inactive	inactive
C=C(C)C(=O)O[C@H]1C[C@@](C)(O)C(=O)CC(O)/C(C)=C\[C@H]2OC(=O)C(=C)[C@H]12 (some centres not stated)	inactive	–	–	4.01 µM (active)	1.27 µM (active)
C=CC1C(OC2OC(CO)C(O)C(O)C2O)OC=C(C(=O)OC)C1CC1CC(=O)CC(CCc2ccc(O)cc2)O1 (configuration not stated)	inactive	–	–	inactive	inactive

— PubChem BioAssay (NCATS)
